Bioassay records (PubChem)
Gal4-VP16 FLuc: VP16 counterscreen qHTS for inhibitors of ROR gamma transcriptional activity. Drosophila S2 Gal4-VP16 UAS-luciferase, luminescence, 20 h. Potency, µM (highest dose often 53.6 µM), inactives show at the highest dose activity, negative = inhibition, usual class: inhibitors. 310,000 tested, 3.5% active. AID 2546, 2010;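 further: Gal4-VP16 expression switched on by copper sulfate through the metallothionein promoter; nearly all actives have a fitted effect of over 50% in size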
Sfp PPTase inh: qHTS Assay for Inhibitors of Bacillus subtilis Sfp phosphopantetheinyl transferase (PPTase); Biochemical Sfp PPTase activity, qHTS; 310,000 tested, 3.5% active; AID 1490, 2009; 4'-phosphopantetheinyl transferase ffp (Bacillus subtilis), Q9F4F7; Potency, µM, inactives show largest response in the series, negative = inhibition, usual class: inhibitors;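 further: the enzyme is Sfp with the accession as filed and its product quenches rhodamine fluorescence; 0% = enzyme reaction without inhibitor and -100% = no enzyme wells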
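Fluorescence-quenching assay: 15 nM Sfp-PPTase preincubated 15 min at room temperature with compound, then 5 uM rhodamine-CoA and 12.5 uM BHQ-2-labelled YbbR peptide added. Fluorescence (ex 525/em 598 nm) read at start and after 30 min; difference gives rate.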
RORgamma inh: qHTS for inhibitors of ROR gamma transcriptional activity; 310,000 tested, 5.4% active; Drosophila S2 Gal4-RORgamma UAS-luciferase reporter, 20 h; AID 2551, 2010; Potency, µM (series often up to 53.6 µM), for the others: at the highest dose activity change, negative = inhibition, usual class: inhibitors; Nuclear receptor ROR-gamma (Mus musculus), P51450; further: nearly all actives have a fitted effect of over 60% in size
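A Gal4/UAS one-hybrid system in insect cells: metallothionein-promoter Gal4–ROR gamma fusion plus Photinus luciferase reporter. Copper sulfate 700 uM final, 20 hr ambient incubation, luminescent detection after 10 min with reagent.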
PLK1 PBD block: qHTS for Inhibitors of PLK1-PDB (polo-like kinase 1 - polo-box domain): Primary Screen; Potency, µM, for the others: max response, negative = inhibition, most hits filed as inhibitors; Plk1 PBD binding of FITC phosphopeptide, fluorescence polarization; Serine/threonine-protein kinase PLK1 (Homo sapiens), P53350; 360,000 tested, 2.8% active; AID 720504, 2013; further: series mostly up to about 57 µM; nearly all actives have a fitted effect of over 65% in size
Target sequence (P53350 whole entry, looked up, the tested form may be a part): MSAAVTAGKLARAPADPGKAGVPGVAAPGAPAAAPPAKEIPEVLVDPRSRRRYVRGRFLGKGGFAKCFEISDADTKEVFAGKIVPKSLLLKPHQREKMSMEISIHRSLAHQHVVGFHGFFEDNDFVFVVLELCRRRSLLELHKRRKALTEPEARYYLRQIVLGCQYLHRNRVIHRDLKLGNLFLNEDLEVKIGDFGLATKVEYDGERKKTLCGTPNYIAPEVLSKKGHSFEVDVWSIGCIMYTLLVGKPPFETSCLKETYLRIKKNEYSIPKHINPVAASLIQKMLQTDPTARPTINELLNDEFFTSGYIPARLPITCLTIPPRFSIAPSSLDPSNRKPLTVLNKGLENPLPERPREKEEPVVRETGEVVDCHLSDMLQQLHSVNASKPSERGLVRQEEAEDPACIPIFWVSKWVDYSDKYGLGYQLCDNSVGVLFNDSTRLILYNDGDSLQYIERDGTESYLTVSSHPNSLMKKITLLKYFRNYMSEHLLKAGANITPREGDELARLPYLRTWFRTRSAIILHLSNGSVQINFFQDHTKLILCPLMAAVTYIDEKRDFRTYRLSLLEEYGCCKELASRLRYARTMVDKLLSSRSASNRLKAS
ALDH1A1 inh: qHTS Assay for Inhibitors of Aldehyde Dehydrogenase 1 (ALDH1A1). Purified ALDH1A1, NADH fluorescence, propionaldehyde substrate. Potency, µM (top dose mostly 75.3 µM), inactives show at the top dose activity, negative = inhibition, hits mostly inhibitors. 220,000 tested, 7.3% active. AID 1030, 2008; active means well fitted inhibition curve with a large enough effect, not every such curve was filed as active; inconclusive means small, poorly fitted or top-dose-only effect, or another doubt; inactive means no such curve, though single readings can be large or run the other way;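 further: plate controls were no enzyme wells and a reference inhibitor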
Numbers without * were called inactive; u = inconclusive; x = no result given; [ ] = remark or other dose. Sampled rows, rich in hits. Any-hit rate of the full collection: about 12%. Unless noted, the call rests on the fitted dose curve; in most records, active means well fitted curve in the direction sought with a large enough effect; inconclusive means small, poorly fitted or top-dose-only effect, or another doubt; inactive means no such curve, though single readings can be large; an effect the other way counts as inactive or inconclusive. Unless noted, on the % scale 0 is the no-effect control and ±100 the full control effect; potency means the concentration at half of the fitted maximal effect.

SMILES	Gal4-VP16 FLuc	Sfp PPTase inh	RORgamma inh	PLK1 PBD block	ALDH1A1 inh
COC(=O)NC1C=CCCC1C(C)=O (stereo not given)	0%	-7%	-1%	x	-3%
Cc1ccc(C(=O)Nc2cc(S(=O)(=O)N3CCOCC3)ccc2N2CCCC2)cc1	x	x	x	1%	x
C[C@H](N)C(=O)N[C@@H](Cc1ccc(F)cc1)C(=O)N[C@@H](CCCN=C(N)N)C(=O)N[C@@H](CC1CCCCC1)C(=O)N[C@@H](CCCCN=C(N)N)C(=O)N[C@@H](Cc1ccc(O)cc1)C(N)=O	1%	-2%	15%	x	x
COC(=O)CS(=O)(=O)c1nnc([C@H](Cc2ccccc2)NC(=O)OC(C)(C)C)o1	u	-91%	u	11µM*	8.9µM*
O=C(CN1C(=O)CSc2ccccc21)NCCC1=CCCCC1	-8%	22%	2%	-1%	-14%
CCCCC(=O)NC(=S)Nc1cccc(NC(=O)CC)c1	-5%	-10%	u	-11%	-1%
CCCCNS(=O)(=O)c1cccc(NC(=O)[C@@H]2O[C@H](CO)[C@H](O)[C@H](O)[C@H]2O)c1	x	x	x	-7%	x
O=C1/C(=C\c2ccco2)SC(=S)N1C1CCCCC1	20%	-13%	23%	x	x
CC(=O)NC(c1cccc(F)c1)c1nc(-c2cc(F)cc(Cl)c2)cs1 (stereo not given)	x	x	x	-11%	x
COCCN(C(=S)Nc1cccc(OC)c1)C(C)c1cccs1 (stereo not given)	u	-12%	u	-9%	u
Cc1ccc(C(=O)N(CCCN(C)C)c2nc3ccc(Cl)cc3s2)cc1C	18µM*	56µM*	10µM*	1%	u
Cc1cc(/C=C2/NC(=O)N(Cc3ccccc3F)C2=O)c(C)n1C	10%	-1%	-6%	30µM*	1.1µM*
CCOc1ccc(C(C)NC(=S)NC2CCCCC2)cc1OCC (stereo not given)	14µM*	15%	7.1µM*	1%	4%
COc1ccc(C(=O)NC(=S)NCCc2ccccc2)cc1	u	-5%	10µM*	-5%	14µM*
O=C(c1ccc(Cl)c([N+](=O)[O-])c1)N1CCN(c2ccccn2)CC1	3%	13%	15%	0%	10µM*
CCc1n[nH]c(=S)n1/N=C/c1ccc(N(CC)CC)cc1	6.3µM*	-33%	2.8µM*	-12%	10µM*
COc1ccc(C(=O)C2CCCN(C(=O)c3cccc(N(C)C)c3)C2)cc1OC (stereo not given)	7%	2%	39%	2%	x
O=S(=O)(NCCCCCCc1ccccc1)c1cccc2c(Cl)cccc12	5%	-16%	16%	x	u
C=CCn1c(Oc2ccc(C=O)cc2OCC)nc2c1c(=O)n(C)c(=O)n2C	6%	5%	-13%	-4%	x
CC1(C)OC(=O)C(=Cc2ccc[nH]2)C(=O)O1	5%	12%	-5%	-12%	16µM*
COc1ccccc1NC(=O)C(C)Sc1nnnn1C (stereo not given)	7%	19%	1%	-1%	8.9µM*
Cc1ccc(S(=O)(=O)NC(=O)c2cc(C)n(-c3cc(S(=O)(=O)N4CCOCC4)ccc3N3CCCC3)c2C)cc1	12%	u	-2%	30µM*	u
Cc1c(NC(=O)c2cccc(NC(=O)C(C)Oc3ccccc3)c2)c(=O)n(-c2ccccc2)n1C (stereo not given)	x	x	x	-5%	x
COC(=O)[C@@]1(Cc2ccc(OC)cc2)[C@H]2c3cc(C(=O)N(C)C)n(CCF)c3C[C@H]2CN1C(=O)c1ccccc1	10%	3%	-15%	x	-3%
Cc1ccc(N2C(=O)CCC(C(=O)O)C2c2cccs2)cc1 (stereo not given)	-16%	14%	-25%	-9%	x
CCCNC(=O)OC[C@@H]1O[C@H](CCO/N=C\[C@@H](OC)[C@H](C)/C=C\CC(=O)OC)C=C[C@@H]1Oc1ccc(OC)cc1	-3%[10 µM]	13%	1%[10 µM]	x	-6%[13.5 µM]
C=C1C(=O)OC2CC1C(OC(C)=O)CC(C)=CCCC(C)=CCC[C@@]2(C)O (stereo not given in full)	u	-14%	5.6µM*	x	u
CC#CC(C)C(OCOC)C(CC(C)Cc1cc(Br)cc(OCc2ccccc2)c1OC)OC (stereo not given)	-5%[10 µM]	-1%	2%[10 µM]	x	u
